The results in this text go back to PubChem BioAssay (NCI).

Holding throughout (assay): NCI-60 one-dose screen, 48 h (100 = growth as untreated, 0 = no growth, -100 = all killed)
Common to all, as to details: 10 µM unless noted

The test system of test [1] is T-47D breast.
In test [2] the test system is BT-549 breast.
The test system of test [3] is MDA-MB-435 melanoma.
Test [4] deals with SW-620 colon.
The subject of test [5] is MCF7 breast.
Test [6] has as its system HCT-116 colon.
Test [7] has as its system HCC-2998 colon.
Test [8] deals with KM12 colon.

This is part of a sample that, as a whole, favours compounds with a hit. Of some 83,000 tested, about 20% had one in any assay.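 48-hour exposure, single concentration, 96-well plates; percent growth endpoint where 0 means no net growth. Active: below 10.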 A number with no mark means an inactive call. Activity calls are given as the source filed them.

Take `COC(=O)c1ccc(Cn2cnc3c(N)ncnc32)cc1`: the growth in test [1] was 106%; in test [2] it was 119%; in test [3] it was 123%; in test [4], 109%; in test [5], 98.3%; in test [6], 104%. Besides, the values for the growth in test [7] and in test [8] were 105% and 117%, respectively.

Turning to `COc1cc(-c2nc3cc(Cl)c(Cl)cc3[nH]2)ccc1OCC(=O)N=Nc1c(O)[nH]c2ccccc12`, the growth in test [1] is -63.4% (active); in test [2] it was -90.3% (active); in test [3], -94.9% (active); in test [4], -46.9% (active); in test [5], -76.1% (active); in test [6], -75.6% (active). The values for the growth in test [7] and in test [8] were -91.1% (active) and -81.5% (active), respectively.

For the molecule `CCN1CCC2(CC1)NC(=O)c1c(c3ccc(Cl)c(Cl)c3n1C)C2C#N` (stereo not given), the growth in test [1] was 75%; in test [2] it was 37.2%; in test [3], -59.9% (active); in test [4], 37.6%; in test [5] it was 35%; in test [6], 14%. The values for the growth in test [7] and in test [8] were -5.34% (active) and 41.2%, respectively.

In the case of `CCCN1CCN(c2ccc3nc(-c4ccc5nc(-c6ccc(OCC)cc6)[nH]c5c4)[nH]c3c2)CC1`, the growth is 47.2% in test [1]; 71.2% in test [2]; 27.6% in test [3]; -83.7% (active) in test [4]; -69.7% (active) in test [5]; -89.8% (active) in test [6]. For the same molecule, the growth in test [7] was -96.9% (active); in test [8] it was 42.8%.

Turning to `Cc1ccc(NS(=O)(=O)c2ccc(-c3cnc(C4CC4)o3)cc2)cc1C`, the growth is 26.4% in test [1]; 35.5% in test [2]; 4.45% (active) in test [3]; 19.7% in test [4]; 12.1% in test [5]; 19.4% in test [6]. In addition, the growth in test [7] is 45%; in test [8] it was 42.8%.

Turning to `COc1cc2nc(N3CCCC3)nc(Nc3ccccc3)c2cc1OC`, the growth in test [1] was -49.1% (active); in test [2] it was -70.9% (active); in test [3] it was -61.4% (active); in test [4], -20.4% (active); in test [5] it was -71.6% (active); in test [6], -79.4% (active). Moreover, the growth is -51.2% (active) in test [7] and 33% in test [8].

In the case of `Cc1ccc(NC(=O)/C=C/c2ccccc2)c(C(N)=O)c1`, the growth in test [1] was 27.6%; in test [2], 94%; in test [3] it was -45.5% (active); in test [4], 22.7%; in test [5] it was 15.7%; in test [6] it was 34.4%. In addition, the values for the growth in test [7] and in test [8] were 80.8% and 14.4%, respectively.

In the case of `CON1C(=O)CC[C@]2(C)[C@H]3CC[C@@H]4C([C@@]5(C)CCC(=O)O5)CC[C@@]4(C)[C@]3(C)CC[C@H]2C1(C)C` (stereo not given in full), the growth was 90.7% in test [1]; 103% in test [2]; 101% in test [3]; 103% in test [4]; 94.8% in test [5]; 91.4% in test [6]. Moreover, the results for the growth in test [7] and in test [8] were 108% and 101%, respectively.

As for `Cc1oc(-c2ccc(Cl)cc2Cl)cc1C(=O)Nc1nccs1`, the growth in test [1] was 70.3%; in test [2], 107%; in test [3], 100%; in test [4], 94.4%; in test [5], 60.8%; in test [6], 67.2%. The growth was 109% in test [7] and 98.7% in test [8].

Take `CCCOc1cc2ccccc2cc1C(=O)Nc1nc(N)c2c(ccc3nccc32)[nH]1`: the growth was -51% (active) in test [1]; -41% (active) in test [2]; -94.5% (active) in test [3]; -80.4% (active) in test [4]; -52.3% (active) in test [5]; -58.9% (active) in test [6]. In addition, the growth was -68.3% (active) in test [7] and -72.8% (active) in test [8].

For `Nc1n[nH]c2ccc([C@@H]3Nc4cc5c(cc4[C@H]4C6CCC(C6)[C@@H]34)C(=O)NC5)cc12` (stereo not given in full), the growth in test [1] is 76.9%; in test [2], -0.949% (active); in test [3] it was -21.5% (active); in test [4], 18.5%; in test [5], 17.2%; in test [6] it was 6.53% (active). In addition, the growth in test [7] was 17.1%; in test [8], 8.14% (active).

As for `CCOC(=O)c1c(CN2CCN(C)CC2)nc2ccc(Cl)cc2c1-c1ccccc1`, the growth in test [1] is 74.3%; in test [2] it was 58.5%; in test [3], 53.5%; in test [4], 94.8%; in test [5] it was 47.6%; in test [6] it was 63.7%. The growth is -0.061% (active) in test [7] and 76.2% in test [8].

For the molecule `CC(C)C[C@@H](NC(=O)[C@@H](Cc1ccccc1)NC(=O)c1cnccn1)B1Oc2ccc(C[C@H](NC(=O)[C@H](Cc3ccc4c(c3)OB([C@@H](CC(C)C)NC(=O)[C@@H](Cc3ccccc3)NC(=O)c3cnccn3)O4)NC(=O)[C@@H](N)CC3CCC4OB([C@@H](CC(C)C)NC(=O)[C@@H](CC5CCCCC5)NC(=O)C5CNCCN5)OC4C3)C(=O)NCCCC[C@@H]3NC(=O)[C@@H](Cc4ccccc4)NC(=O)[C@H](CC(=O)O)NC(=O)CNC(=O)[C@H](CCCNC(=N)N)NC3=O)cc2O1` (stereo not given in full), the growth is -57.8% (active) in test [1]; -66.8% (active) in test [2]; -74.7% (active) in test [3]; -49.5% (active) in test [4]; -43.9% (active) in test [5]; -69.2% (active) in test [6]. Also, the growth in test [7] was -95.7% (active); in test [8] it was -51.5% (active).

For `COC(=O)c1ccc2oc(NC(=O)c3ccc(Nc4ccc([N+](=O)[O-])cc4C)c([N+](=O)[O-])c3)nc2c1`, the growth in test [1] was 96%; in test [2], 110%; in test [3], 100%; in test [4] it was 103%; in test [5], 97.6%; in test [6], 106%. The growth is 101% in test [7] and 103% in test [8].

Turning to `COc1cc(/C=C/C(=O)c2ccc(O)c(CN3CCN(c4cc5c(cc4F)c(=O)c(C(=O)O)cn5C4CC4)CC3)c2)cc(OC)c1OC`, the growth in test [1] is 50.4%; in test [2], 31.8%; in test [3], 28.6%; in test [4], 34.8%; in test [5], 18.6%; in test [6], 7.72% (active). Also, the figures for the growth in test [7] and in test [8] were 67.2% and 72%, respectively.
